What is called AC50 is the midpoint of the concentration-response curve, whichever way the signal moves.

Read-out in assay [1]: Monokine induced gamma interferon (MIG), CXCL9 (gene 4283)
In words: BSK_hDFCGF_MIG: BioMAP Diversity Plus: hDFCGF Assay for Monokine induced gamma interferon (MIG) Biomarker Activity (AID 2283063). The following applies: primary human foreskin fibroblasts; actives raise or lower the signal. Put shortly:
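Human primary foreskin fibroblasts in the hDFCGF system, exposed to test chemical for 24 h; MIG measured by ELISA. Bidirectional curve fitting against DMSO negative control as activity baseline.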

Read-out in assay [2]: Matrix Metallopeptidase 1 (MMP1), MMP1 (gene 4312)
In words: BSK_hDFCGF_MMP1: BioMAP Diversity Plus: hDFCGF Assay for Matrix Metallopeptidase 1 (MMP1) Biomarker Activity (AID 2283064). The following applies: primary human foreskin fibroblasts; actives raise or lower the signal. Summed up:
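Human foreskin fibroblasts exposed to chemical for 24 h; MMP1 detected by ELISA, with DMSO as baseline for bidirectional fitting.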

Read-out in assay [3]: Vascular cell adhesion molecule 1 (VCAM1), VCAM1 (gene 7412)
In words: BSK_hDFCGF_VCAM1: BioMAP Diversity Plus: hDFCGF Assay for Vascular cell adhesion molecule 1 (VCAM1) Biomarker Activity (AID 2283065).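 Also: VCAM-1 protein level quantified by ELISA after 24 h chemical exposure.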 The following applies: primary human foreskin fibroblasts; actives raise or lower the signal. Put shortly: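 ELISA readout of VCAM-1 on human dermal fibroblast primary cultures, 24 h after chemical exposure. Gain or loss of signal fitted in both directions against DMSO baseline.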

Read-out in assay [4]: Plasminogen activator inhibitor-1 (PAI1), SERPINE1 (gene 5054)
In words: BSK_hDFCGF_PAI1: BioMAP Diversity Plus: hDFCGF Assay for Plasminogen activator inhibitor-1 (PAI1) Biomarker Activity (AID 2283066). The following applies: primary human foreskin fibroblasts; actives raise or lower the signal. Put shortly: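 Human skin fibroblast cultures receive chemical for 24 h before PAI-1 is measured by ELISA; signal changes are fitted bidirectionally against DMSO-treated wells.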

Read-out in assay [5]: Intercellular Adhesion Molecule 1 (ICAM1), ICAM1 (gene 3383)
As to the kind of experiment: BSK_KF3CT_ICAM1: BioMAP Diversity Plus: KF3CT Assay for Intercellular Adhesion Molecule 1 (ICAM1) Biomarker Activity (AID 2283067). The note with it: primary human keratinocytes with fibroblasts; actives raise or lower the signal. Put shortly: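 Cell-surface ICAM-1 was measured by ELISA 24 h after dosing primary human skin keratinocytes co-cultured with fibroblasts. Parallel SRB staining tracked overt cytotoxicity. Gain or loss of signal was fitted relative to DMSO.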

Read-out in assay [6]: Interferon-gamma inducible Protein 10 (IP10), CXCL10 (gene 3627)
As to the kind of experiment: BSK_KF3CT_IP10: BioMAP Diversity Plus: KF3CT Assay for Interferon-gamma inducible Protein 10 (IP10) Biomarker Activity (AID 2283068). The note with it: primary human keratinocytes with fibroblasts; actives raise or lower the signal. Summed up: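 Signal is secreted/surface IP-10 by ELISA in a human primary skin co-culture of keratinocytes and foreskin fibroblasts, taken 24 h post-dosing; DMSO served as negative control.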

Assay [7] is described as follows: BSK_KF3CT_SRB: Viability Assessment in the BioMAP Diversity Plus: KF3CT Assay (AID 2283069).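 Also: read 24 h after compound addition.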 The following applies: primary human keratinocytes with fibroblasts. Put shortly: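 Overt cytotoxicity is assessed as total protein by sulforhodamine B staining in parallel human skin co-cultures at 24 h after dosing. DMSO serves as negative control and baseline.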
Read-out in assay [8]: Interleukin-1 alpha (IL1a), IL1A (gene 3552)
In words: BSK_KF3CT_IL1a: BioMAP Diversity Plus: KF3CT Assay for Interleukin-1 alpha (IL1a) Biomarker Activity (AID 2283070). The following applies: primary human keratinocytes with fibroblasts; actives raise or lower the signal. Summed up:
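Readout is IL-1a level by ELISA, compared bidirectionally with DMSO as baseline. Cells: human keratinocytes co-cultured with foreskin fibroblasts, harvested 24 h post-dose.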

Read-out in assay [9]: TIMP metallopeptidase inhibitor 2 (TIMP2), TIMP2 (gene 7077)
In words: BSK_KF3CT_TIMP2: BioMAP Diversity Plus: KF3CT Assay for TIMP metallopeptidase inhibitor 2 (TIMP2) Biomarker Activity (AID 2283071). The following applies: primary human keratinocytes with fibroblasts; actives raise or lower the signal. Summed up: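 Measurements come from ELISA detection of TIMP-2 at 24 hours in a dosed human keratinocyte and foreskin fibroblast co-culture. DMSO serves as negative control and baseline.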

Read-out in assay [10]: Transforming growth factor beta 1 (TGFb1), TGFB1 (gene 7040)
As to the kind of experiment: BSK_KF3CT_TGFb1: BioMAP Diversity Plus: KF3CT Assay for Transforming growth factor beta 1 (TGFb1) Biomarker Activity (AID 2283072). The note with it: primary human keratinocytes with fibroblasts; actives raise or lower the signal. Summed up: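 TGF-b1 ELISA on a 24 h dosed co-culture of human keratinocytes and foreskin fibroblasts; cytotoxicity tracked in parallel cultures by SRB staining.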

Read-out in assay [11]: C-C motif chemokine 2 (Homo sapiens) (UniProt P13500)
As to the kind of experiment: BSK_KF3CT_MCP1: BioMAP Diversity Plus: KF3CT Assay for Monocyte Chemoattractant Protein 1 (MCP1/CCL2) Biomarker Activity (AID 2283073). The following applies: primary human keratinocytes with fibroblasts; actives raise or lower the signal. Put shortly: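 ELISA read-out of MCP-1, 24 h post-dose, in primary human skin keratinocytes co-cultured with fibroblasts. Parallel SRB staining monitors cytotoxicity; changes fitted both directions relative to DMSO.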

Read-out in assay [12]: Matrix Metallopeptidase 9 (MMP9), MMP9 (gene 4318)
As to the kind of experiment: BSK_KF3CT_MMP9: BioMAP Diversity Plus: KF3CT Assay for Matrix Metallopeptidase 9 (MMP9) Biomarker Activity (AID 2283074).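 Also: MMP9 protein level quantified by ELISA in the co-culture.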 The note with it: primary human keratinocytes with fibroblasts; actives raise or lower the signal. Put shortly: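 Values come from bidirectional fitting relative to DMSO of MMP-9 levels, which were measured by ELISA. Measurements were taken 24 h after chemical dosing of a keratinocyte and foreskin fibroblast co-culture.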

Read-out in assay [13]: urokinase plasminogen activator (uPA), PLAU (gene 5328)
As to the kind of experiment: BSK_KF3CT_uPA: BioMAP Diversity Plus: KF3CT Assay for urokinase plasminogen activator (uPA) Biomarker Activity (AID 2283075). The following applies: primary human keratinocytes with fibroblasts; actives raise or lower the signal. Put shortly: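 Values derive from bidirectional fitting against DMSO controls. Keratinocyte/foreskin fibroblast co-cultures received chemical; 24 h later uPA was detected by ELISA, with SRB total-protein staining in parallel wells for overt cytotoxicity.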

Read-out in the next assay: CD40, CD40 (gene 958)
In words: BSK_LPS_CD40: BioMAP Diversity Plus: LPS Assay for CD40 Biomarker Activity (AID 2283076). The note with it: primary human HUVEC with PBMC; actives raise or lower the signal. Summed up: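 In the LPS system of human endothelial cells with peripheral blood mononuclear cells, CD40 levels were read by ELISA 24 h post-treatment. Signal changes in either direction were fitted against the DMSO baseline, with parallel SRB protein staining.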

Read-out in assay [14]: E-selectin (Homo sapiens) (UniProt P16581)
As to the kind of experiment: BSK_LPS_Eselectin: BioMAP Diversity Plus: LPS Assay for Eselectin Biomarker Activity (AID 2283077). The note with it: primary human HUVEC with PBMC; actives raise or lower the signal. Summed up: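 E-selectin ELISA on LPS-stimulated endothelial cell/PBMC co-cultures, read 24 h post-treatment; gains and losses fitted against DMSO. Parallel SRB staining (0.1% SRB after 10% TCA fixation, 560 nm) flags overt cytotoxicity.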

Read-out in assay [15]: Interleukin-8 (IL8), CXCL8 (gene 3576)
In words: BSK_LPS_IL8: BioMAP Diversity Plus: LPS Assay for Interleukin-8 (IL8) Biomarker Activity (AID 2283078). The note with it: primary human HUVEC with PBMC; actives raise or lower the signal. Summed up: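 ELISA read-out of IL-8 after 24 h chemical treatment of LPS-activated endothelial/PBMC human primary co-cultures. Changes either up or down relative to DMSO; overt cytotoxicity checked by sulforhodamine B staining in parallel wells.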

The nature of assay [16]: BSK_LPS_SRB: Viability Assessment in the BioMAP Diversity Plus: LPS Assay (AID 2283079).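 Also: total protein by sulforhodamine B absorbance as a cytotoxicity measure; measured one day after compound addition.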 The following applies: primary human HUVEC with PBMC. Summed up:
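SRB viability endpoint: cells fixed with 10% TCA, stained with 0.1% SRB, read at 560 nm, 24 h post-dose. HUVEC/PBMC co-culture; signal change in either direction scored relative to DMSO.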

Read-out in assay [17]: Interleukin-1 alpha (IL1a), IL1A (gene 3552)
As to the kind of experiment: BSK_LPS_IL1a: BioMAP Diversity Plus: LPS Assay for Interleukin-1 alpha (IL1a) Biomarker Activity (AID 2283080). The note with it: primary human HUVEC with PBMC; actives raise or lower the signal. Summed up: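 Readout is IL-1a level by ELISA, 24 h post-dose, fitted as gain or loss relative to DMSO. System: LPS-activated human primary co-culture of vascular endothelium and peripheral blood mononuclear cells, with parallel SRB total-protein cytotoxicity.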

Read-out in assay [18]: Monocyte Chemoattractant Protein-1 (MCP1), CCL2 (gene 6347)
In words: BSK_LPS_MCP1: BioMAP Diversity Plus: LPS Assay for Monocyte Chemoattractant Protein-1 (MCP1) Biomarker Activity (AID 2283081).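 Also: secreted MCP-1 protein quantified by ELISA in culture supernatant.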 The following applies: primary human HUVEC with PBMC; actives raise or lower the signal. Put shortly:
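Secreted MCP-1 read by ELISA at 24 h post-dosing in an LPS-activated co-culture of endothelial cells with peripheral blood mononuclear cells. Fits run in both directions, DMSO as baseline; parallel SRB staining tracks overt cytotoxicity.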

Assay [19] is described as follows: BSK_LPS_PGE2: BioMAP Diversity Plus: LPS Assay for Prostaglandin E2 (PGE2) Biomarker Activity (AID 2283082). The following applies: primary human HUVEC with PBMC; actives raise or lower the signal. Summed up:
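Primary human endothelial cells and blood mononuclear cells, co-cultured with LPS, receive test chemical; PGE2 ELISA follows at 24 h, with SRB-stained parallel cultures flagging cytotoxicity.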

Activity calls are given as the source filed them. The calls were made as follows: active = hit-call score of the fitted dose curve at least 0.9, where 1 is the maximum; inactive = score below 0.9.

E-selectin (Homo sapiens), sequence (P16581 whole entry, looked up): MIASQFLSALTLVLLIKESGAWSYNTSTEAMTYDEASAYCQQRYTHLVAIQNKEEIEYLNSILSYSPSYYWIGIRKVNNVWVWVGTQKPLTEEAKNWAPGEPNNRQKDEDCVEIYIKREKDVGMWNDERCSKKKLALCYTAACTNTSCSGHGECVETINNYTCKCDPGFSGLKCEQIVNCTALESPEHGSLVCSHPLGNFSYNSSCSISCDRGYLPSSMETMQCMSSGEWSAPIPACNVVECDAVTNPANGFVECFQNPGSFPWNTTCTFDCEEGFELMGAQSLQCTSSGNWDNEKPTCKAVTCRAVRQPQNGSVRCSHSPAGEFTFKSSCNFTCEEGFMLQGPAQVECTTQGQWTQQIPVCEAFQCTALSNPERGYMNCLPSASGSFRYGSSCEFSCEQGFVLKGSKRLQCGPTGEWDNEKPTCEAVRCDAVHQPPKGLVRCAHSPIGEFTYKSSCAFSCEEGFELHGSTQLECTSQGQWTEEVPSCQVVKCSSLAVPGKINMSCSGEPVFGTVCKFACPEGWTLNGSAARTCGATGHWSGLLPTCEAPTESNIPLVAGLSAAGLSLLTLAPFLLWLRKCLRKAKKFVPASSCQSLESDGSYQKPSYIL

Turning to `CCC(C)c1cc([N+](=O)[O-])cc([N+](=O)[O-])c1OC(=O)OC(C)C` (configuration not stated), the AC50 in assay [1] is 9.32 µM (active); in assay [2], 11 µM (active); in assay [3], 7.79 µM (active); in assay [4] it was 4.79 µM (active); in [5] it was 9.58 µM (active); in assay [6] it was 5.26 µM (active). The AC50 in assay [7] is 25.3 µM (active); in [8], 20 µM (active); in assay [9], 20 µM (active); in assay [10], 20 µM (active); in assay [12], 20 µM (active); in assay [13], 20 µM (active). In addition, the AC50 is 7.3 µM (active) with CD40, CD40 (gene 958); 15 µM (active) in assay [14]; 29.7 µM (active) in assay [15]; 11.9 µM (active) in assay [16]; 29.5 µM (active) in [17]; 14.3 µM (active) in assay [18]. In [11], the result was inactive.

For `COc1ccc(OC)c(N=Nc2c(O)ccc3ccccc23)c1`, the AC50 in assay [1] is 1.93 µM (active); in assay [3], 1.42 µM (active); in [8], 8.38 µM (active); in assay [9] it was 7.85 µM (active); in [10], 3.97 µM (active); in [12] it was 4.27 µM (active). Also, the AC50 is 7.69 µM (active) in assay [13]; 3.84 µM (active) with CD40, CD40 (gene 958); 20 µM (active) in assay [14]; 6.45 µM (active) in assay [17]; 8.02 µM (active) in assay [18]. In addition, the outcome in [4], in [5], in assay [6], in assay [7], in assay [11] and in assay [15] was inactive. Moreover, in assay [16], the result was inactive.

Turning to `CC(=O)C1(C)CC2=C(CCCC2(C)C)CC1C` (configuration not stated), the AC50 in [1] was 14.2 µM (active); in [2], 12.8 µM (active); in [3], 9.73 µM (active); in assay [4] it was 11.8 µM (active); in assay [5] it was 12.3 µM (active); in assay [6], 11.2 µM (active). Besides, the AC50 in assay [7] was 10.2 µM (active); in [8] it was 13.1 µM (active); in assay [9], 5.63 µM (active); in assay [11], 10.3 µM (active); in assay [12], 10.9 µM (active); in assay [13], 11.6 µM (active). Also, the AC50 was 6.43 µM (active) with CD40, CD40 (gene 958); 9.47 µM (active) in [14]; 10.1 µM (active) in [15]; 13.3 µM (active) in assay [16]; 5.8 µM (active) in assay [17]; 10.9 µM (active) in assay [18]. The outcome in assay [10] and in assay [19] was inactive.
